High-throughput results deposited in PubChem BioAssay by The Scripps Research Institute Molecular Screening Center.
DAX1 inh-1 – blocks DAX1 repression of SF-1 activated StAR promoter; HEK293T StAR-luciferase reporter, SF-1/DAX-1 repression relief; inhibition, % at 6.8 µM; hit rate 1.1% among 370,000; AID 652010;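 active = inhibition above the mean over all tested compounds plus 3 SD, cut at about 3.6% in these data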;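 note: 0% = DAX-1 cells with DMSO and 100% = cells lacking DAX-1 with DMSO; higher inhibition means more luminescence from relief of DAX-1 repression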
hcDAF12 agonist – activators of H. contortus DAF-12 nuclear receptor | HEK293 hcDAF-12 lit1-tk-luc reporter, luminescence; 0% DMSO, 100% Δ7-dafachronic acid | activation, % at 6.8 µM | hit rate 1.4% among 370,000 | AID 652067;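 active = activation above the mean of all tested compounds plus 3 SD, cut at about 5.5% in these data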;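 note: 100% = response to 3 µM Δ7-dafachronic acid high control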
hgDAF12 agonist – hgDAF-12 agonism, primary luciferase screen | hit rate 1.8% among 370,000 | activation, % at 6.8 µM | HEK293 GAL4-hgDAF12 UAS-luciferase reporter, agonist luminescence; normalized to butyrate control;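 active = activation above a cutoff set at the mean of all screened compounds plus 3 SD, cut at about 10% in these data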;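 note: 0% = DMSO wells and 100% = sodium butyrate wells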
ssDAF-12 act – activators of S. stercoralis DAF-12 nuclear receptor; hit rate 1% among 370,000; activation, % at 6.8 µM; AID 652126; HEK293 ssDAF-12/GRIP1 lit1-tk-luc reporter, luminescence; % of 3 µM dafachronic acid response;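 active = activation above the mean over all tested compounds plus 3 SD, cut at about 0.9% in these data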;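 note: 0% = DMSO-only wells and 100% = 3 µM delta7-dafachronic acid wells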
DAX1 inh-2 – NR0B1 (DAX1) inhibition; HEK293 Gal4-DAX1 luciferase reporter, luminescence; inhibition, % at 6.75 µM; hit rate 0.99% among 340,000;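 active = inhibition above the mean over all tested compounds plus 3 SD, cut at about 4.2% in these data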;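 note: 0% = DAX1-transfected cells with DMSO and 100% = empty-vector control cells with DMSO; inhibition shows as a rise in luminescence from relieved DAX1 repression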
Target sequence (P51843 207-470 limits assumed): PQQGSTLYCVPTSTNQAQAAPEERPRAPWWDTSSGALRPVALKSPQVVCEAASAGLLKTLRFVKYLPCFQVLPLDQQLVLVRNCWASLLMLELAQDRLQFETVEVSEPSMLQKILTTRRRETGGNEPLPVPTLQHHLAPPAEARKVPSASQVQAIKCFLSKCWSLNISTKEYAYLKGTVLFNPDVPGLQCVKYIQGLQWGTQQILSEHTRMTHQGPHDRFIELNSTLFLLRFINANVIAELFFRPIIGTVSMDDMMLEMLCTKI
LXRb hcDAF ctr – LXR-beta agonism as hcDAF-12 counter-screen | shares compounds with hcDAF12 agonist | HEK293 Gal4-LXR tk-luc reporter, luminescence, 24 h; normalized: DMSO 0%, positive control 100% | activation, % at 6.8 µM | 3,400 tested, under 10 active | AID 743027;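 active = mean percent activation of the reporter above a cutoff set as the average over tested compounds plus their standard deviation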
hcDAF12 conf – hcDAF-12 agonism, confirmation assay; shares compounds with hcDAF12 agonist; HEK293 hcDAF-12 lit1-tk-luc reporter, luminescence; % of Δ7-dafachronic acid response; activation, % at 6.8 µM; hit rate 61% among 3,400; AID 743032;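 active = mean activation across triplicate tests above the threshold derived from the earlier primary screen, cut at about 5.5% in these data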;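 note: 0% = DMSO only wells and 100% = 3 µM Δ7-dafachronic acid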
* hit, by the source's call. Sampled rows, rich in hits. Any-hit rate of the full collection: about 4.1%.

How did Cc1cscc1NC(=O)/C=C/C(=O)O do in these assays?
DAX1 inh-1: 0; hcDAF12 agonist: 6.8*; hgDAF12 agonist: 1; ssDAF-12 act: 0; LXRb hcDAF ctr: 0; hcDAF12 conf: 1

What do the screens show for `CC(NC(=O)Nc1ccc(Cl)cc1)c1ccc2c(c1)OCO2` (stereo unspecified)?
DAX1 inh-1: 0; hcDAF12 agonist: -4; hgDAF12 agonist: -6; ssDAF-12 act: -2; DAX1 inh-2: -1

How did CC(=O)C1=C(O)C(=O)N(c2ccc(Br)cc2)C1c1ccccc1[N+](=O)[O-] (stereo unspecified) do in these assays?
DAX1 inh-1: 0; hcDAF12 agonist: 4; hgDAF12 agonist: 1; ssDAF-12 act: 1; DAX1 inh-2: -1

Results for COc1cc2cc(C(c3nnnn3C(C)(C)C)N3CCc4ccccc43)c(=O)[nH]c2cc1OC (stereo unspecified) ?
DAX1 inh-1: 0; hcDAF12 agonist: 7.3*; hgDAF12 agonist: -1; ssDAF-12 act: 0; DAX1 inh-2: 0; LXRb hcDAF ctr: 0; hcDAF12 conf: 0

Results for Cc1ccnc(NS(=O)(=O)c2ccc(NC(=O)c3ccc(S(=O)(=O)N4CC(C)OC(C)C4)cc3)cc2)n1 (stereo unspecified) ?
DAX1 inh-1: 1; hcDAF12 agonist: 19*; hgDAF12 agonist: 0; ssDAF-12 act: -1; DAX1 inh-2: 0; LXRb hcDAF ctr: 0; hcDAF12 conf: 1

How did O=C(O)c1ccc(-c2noc(-c3cccc(F)c3)n2)cc1 do in these assays?
DAX1 inh-1: 2; hcDAF12 agonist: 0; hgDAF12 agonist: 6; ssDAF-12 act: -1; DAX1 inh-2: 2

Results for CCc1ccc(OCC(=O)NC(C)(C)C)cc1 ?
DAX1 inh-1: 0; hcDAF12 agonist: 11*; hgDAF12 agonist: -3; ssDAF-12 act: -1; DAX1 inh-2: 0; LXRb hcDAF ctr: 0; hcDAF12 conf: -1

Results for OCCN1CCCC12CCC(c1ccccc1)CC2 (stereo unspecified) ?
DAX1 inh-1: 0; hcDAF12 agonist: 0; hgDAF12 agonist: 1; ssDAF-12 act: -1

What do the screens show for `COCCCNCCCCOc1ccc(OCc2ccccc2)cc1`?
DAX1 inh-1: 1; hcDAF12 agonist: 3; hgDAF12 agonist: 6; ssDAF-12 act: -1; DAX1 inh-2: 0

How did O=C(COc1ccc2ccccc2c1Br)N1CCCCC1 do in these assays?
DAX1 inh-2: 3

How did CCCn1nnnc1NC(=O)CSc1ccc(Cl)cc1 do in these assays?
DAX1 inh-1: 0; hcDAF12 agonist: 0; hgDAF12 agonist: 0; ssDAF-12 act: -1; DAX1 inh-2: -1

What do the screens show for `COc1cc2c(cc1NC(=O)c1ccccc1F)CCCC2`?
DAX1 inh-1: 2; hcDAF12 agonist: 8.2*; hgDAF12 agonist: 10; ssDAF-12 act: 0; DAX1 inh-2: 0; LXRb hcDAF ctr: 0; hcDAF12 conf: 6.7*

What do the screens show for `COc1ccccc1OCCOc1ccc(/C=C2/C(=N)N3OC(C)=CC3=NC2=O)cc1OC`?
DAX1 inh-1: -1; hcDAF12 agonist: 7.3*; hgDAF12 agonist: 5; ssDAF-12 act: -1; DAX1 inh-2: -1; LXRb hcDAF ctr: -1; hcDAF12 conf: -3

Results for CC(=O)Nc1cccc(-c2csc(N)n2)c1 ?
DAX1 inh-1: 0; hcDAF12 agonist: -1; hgDAF12 agonist: 2; ssDAF-12 act: -1; DAX1 inh-2: -1

Results for Cc1cc2[nH]c3c(c[n+](C)c4ccccc34)c2cc1C ?
DAX1 inh-1: -1; hcDAF12 agonist: 14*; hgDAF12 agonist: 6; ssDAF-12 act: 1.0*; DAX1 inh-2: 0; LXRb hcDAF ctr: 2; hcDAF12 conf: 10*

What do the screens show for `COc1ccc(Cn2cc(CN3CC(N4CCN(CCO)CC4)CS3(=O)=O)nn2)cc1` (stereo unspecified)?
DAX1 inh-1: 1; hcDAF12 agonist: -1; hgDAF12 agonist: 0; ssDAF-12 act: -1

How did COc1cccc(CC(=O)N2CCC(n3nccc3NC(=O)C3CCOC3)CC2)c1 (stereo unspecified) do in these assays?
DAX1 inh-1: 1; hcDAF12 agonist: 6.9*; hgDAF12 agonist: 4; ssDAF-12 act: 0; DAX1 inh-2: 0; LXRb hcDAF ctr: 0; hcDAF12 conf: 5

What do the screens show for `COc1ccccc1C(=O)N/C(N)=N/c1nc2ccccc2o1`?
DAX1 inh-1: 1; hcDAF12 agonist: 7.0*; hgDAF12 agonist: 4; ssDAF-12 act: 1.1*; DAX1 inh-2: 0; LXRb hcDAF ctr: 1; hcDAF12 conf: 8.6*

How did CCOc1ccccc1N(C)S(=O)(=O)c1ccc2c(c1)CC(C)N2C(=O)C1CC1 (stereo unspecified) do in these assays?
DAX1 inh-1: 0; hcDAF12 agonist: -1; hgDAF12 agonist: 0; ssDAF-12 act: 0; DAX1 inh-2: 0

What do the screens show for `COc1cc(-c2cc(=O)c3ccc(O)cc3o2)cc(OC)c1OC`?
DAX1 inh-1: -1; hcDAF12 agonist: -3; hgDAF12 agonist: -3; ssDAF-12 act: -1

How did Cc1nc(CCNS(=O)(=O)c2cccs2)cs1 do in these assays?
DAX1 inh-1: 1; hcDAF12 agonist: 0; hgDAF12 agonist: 2; ssDAF-12 act: -1; DAX1 inh-2: 1

How did CCN(CC)c1ccc(/C=N/N2C(=O)c3ccccc3C2=O)c(O)c1 do in these assays?
DAX1 inh-1: 0; hcDAF12 agonist: 6.6*; hgDAF12 agonist: 2; ssDAF-12 act: -1; DAX1 inh-2: 0; LXRb hcDAF ctr: 0; hcDAF12 conf: 1

Results for c1ccn(-c2ccc(-c3ccn[nH]3)cc2)c1 ?
DAX1 inh-1: 2; hcDAF12 agonist: 10*; hgDAF12 agonist: 13*; ssDAF-12 act: 2.2*; DAX1 inh-2: 4; LXRb hcDAF ctr: 1; hcDAF12 conf: 4

Results for CC1=CC2=NC(=O)/C(=C\c3cccn3CCOc3ccccc3C)C(=N)N2O1 ?
DAX1 inh-1: -1; hcDAF12 agonist: -4; hgDAF12 agonist: -2; ssDAF-12 act: -2; DAX1 inh-2: 1

What do the screens show for `O=S1(=O)CC2c3ccc(F)cc3CN2CN1CCc1ccccc1` (stereo unspecified)?
DAX1 inh-1: -1; hcDAF12 agonist: 0; hgDAF12 agonist: 3; ssDAF-12 act: 0

Results for C/C(=N\N=C(/N)c1nonc1N)c1ccc2c(c1)OCO2 ?
DAX1 inh-1: 4; hcDAF12 agonist: 7.1*; hgDAF12 agonist: 11*; ssDAF-12 act: 0; DAX1 inh-2: 1; LXRb hcDAF ctr: 2; hcDAF12 conf: 5

How did O=C(O)c1[nH]c2ccccc2c1C(c1c(F)cccc1Cl)c1c(C(=O)O)[nH]c2ccccc12 do in these assays?
DAX1 inh-1: 0; hcDAF12 agonist: -1; hgDAF12 agonist: 5; ssDAF-12 act: -1; DAX1 inh-2: 1
